Results taken from the supplement of paper PMC11732987, “Enantioselective OTUD7B fragment discovery through chemoproteomics screening and high-throughput optimisation” (Communications Chemistry, 2025).

How the values were obtained:
Assay in all cases: log2 ratio of Biotin-Ahx-Ub-VS probe labelling (fragment/DMSO); higher = less target engagement (more negative = stronger competition), active = hit call of the paper (q ≤ 0.05, log2 ratio ≤ -1)
Settings in all cases: compound concentration: 200 uM; treatment time: 3 h
USP42 = molecular target: T1, USP42 (UniProt Q9H9J4)
T1 sequence (whole entry): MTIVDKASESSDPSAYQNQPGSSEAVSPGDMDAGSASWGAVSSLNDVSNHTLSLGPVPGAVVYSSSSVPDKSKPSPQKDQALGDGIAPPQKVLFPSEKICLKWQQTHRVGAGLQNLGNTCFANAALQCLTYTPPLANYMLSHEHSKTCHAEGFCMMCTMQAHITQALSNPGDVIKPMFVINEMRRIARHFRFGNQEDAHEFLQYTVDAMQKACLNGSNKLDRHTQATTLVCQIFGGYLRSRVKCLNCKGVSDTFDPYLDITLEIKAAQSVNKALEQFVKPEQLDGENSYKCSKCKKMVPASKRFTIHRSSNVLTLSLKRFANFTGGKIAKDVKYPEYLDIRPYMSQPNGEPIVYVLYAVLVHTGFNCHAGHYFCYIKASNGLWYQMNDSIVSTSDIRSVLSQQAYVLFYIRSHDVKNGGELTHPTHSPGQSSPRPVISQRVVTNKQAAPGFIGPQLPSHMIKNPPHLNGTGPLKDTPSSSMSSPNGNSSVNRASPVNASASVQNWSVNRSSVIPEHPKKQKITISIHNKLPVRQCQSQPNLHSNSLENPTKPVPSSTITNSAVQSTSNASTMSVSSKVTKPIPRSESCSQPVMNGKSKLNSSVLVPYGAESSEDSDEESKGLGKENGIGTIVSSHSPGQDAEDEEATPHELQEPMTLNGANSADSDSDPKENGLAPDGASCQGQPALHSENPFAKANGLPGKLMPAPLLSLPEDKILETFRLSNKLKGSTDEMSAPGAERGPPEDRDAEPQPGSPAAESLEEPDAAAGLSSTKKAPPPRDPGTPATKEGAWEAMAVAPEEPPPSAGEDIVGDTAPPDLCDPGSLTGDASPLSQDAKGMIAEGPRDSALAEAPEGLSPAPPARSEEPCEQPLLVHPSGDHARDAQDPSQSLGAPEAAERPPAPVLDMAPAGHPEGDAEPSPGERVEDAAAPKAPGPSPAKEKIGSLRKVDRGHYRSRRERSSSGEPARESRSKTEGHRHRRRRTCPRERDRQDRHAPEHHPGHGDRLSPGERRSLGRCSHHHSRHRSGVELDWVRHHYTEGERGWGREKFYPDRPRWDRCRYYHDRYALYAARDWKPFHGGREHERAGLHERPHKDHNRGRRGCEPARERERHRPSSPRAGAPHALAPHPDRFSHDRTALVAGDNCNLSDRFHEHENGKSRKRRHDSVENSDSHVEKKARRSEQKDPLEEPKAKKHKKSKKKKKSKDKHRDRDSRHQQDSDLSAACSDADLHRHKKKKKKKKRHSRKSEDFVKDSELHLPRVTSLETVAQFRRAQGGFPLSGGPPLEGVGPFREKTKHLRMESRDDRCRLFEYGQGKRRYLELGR
In short: (§1)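 HEK293T lysate in Tris/CHAPS/IGEPAL buffer with protease inhibitors (495 µg per sample) was given fragment at 200 µM or vehicle for 3 h, in triplicate. It then received Biotin-Ahx-Ub-VS at 0.5 µM final for 1 h. Labelled DUBs were NeutrAvidin-enriched, digested with LysC and trypsin, and run by diaPASEF LC-MS/MS. Values are average log2 fragment/vehicle ratios by unpaired t-test on global-median-normalised Spectronaut quantities of proteins with ≥2 unique peptides.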

USP46 = USP46 (UniProt P62068)
Sequence of USP46 (P62068 whole entry): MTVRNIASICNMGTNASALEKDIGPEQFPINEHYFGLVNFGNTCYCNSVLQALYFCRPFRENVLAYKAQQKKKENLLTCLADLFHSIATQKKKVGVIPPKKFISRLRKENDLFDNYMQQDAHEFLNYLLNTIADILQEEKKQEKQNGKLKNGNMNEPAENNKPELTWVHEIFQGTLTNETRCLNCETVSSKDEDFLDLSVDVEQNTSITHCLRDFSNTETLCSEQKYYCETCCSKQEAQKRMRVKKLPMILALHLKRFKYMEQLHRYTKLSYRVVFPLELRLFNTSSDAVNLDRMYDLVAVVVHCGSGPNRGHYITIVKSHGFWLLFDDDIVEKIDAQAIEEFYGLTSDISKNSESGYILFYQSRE
In short: as §1

USP47 = molecular target: T2, USP47 (UniProt Q96K76)
T2 sequence (whole entry): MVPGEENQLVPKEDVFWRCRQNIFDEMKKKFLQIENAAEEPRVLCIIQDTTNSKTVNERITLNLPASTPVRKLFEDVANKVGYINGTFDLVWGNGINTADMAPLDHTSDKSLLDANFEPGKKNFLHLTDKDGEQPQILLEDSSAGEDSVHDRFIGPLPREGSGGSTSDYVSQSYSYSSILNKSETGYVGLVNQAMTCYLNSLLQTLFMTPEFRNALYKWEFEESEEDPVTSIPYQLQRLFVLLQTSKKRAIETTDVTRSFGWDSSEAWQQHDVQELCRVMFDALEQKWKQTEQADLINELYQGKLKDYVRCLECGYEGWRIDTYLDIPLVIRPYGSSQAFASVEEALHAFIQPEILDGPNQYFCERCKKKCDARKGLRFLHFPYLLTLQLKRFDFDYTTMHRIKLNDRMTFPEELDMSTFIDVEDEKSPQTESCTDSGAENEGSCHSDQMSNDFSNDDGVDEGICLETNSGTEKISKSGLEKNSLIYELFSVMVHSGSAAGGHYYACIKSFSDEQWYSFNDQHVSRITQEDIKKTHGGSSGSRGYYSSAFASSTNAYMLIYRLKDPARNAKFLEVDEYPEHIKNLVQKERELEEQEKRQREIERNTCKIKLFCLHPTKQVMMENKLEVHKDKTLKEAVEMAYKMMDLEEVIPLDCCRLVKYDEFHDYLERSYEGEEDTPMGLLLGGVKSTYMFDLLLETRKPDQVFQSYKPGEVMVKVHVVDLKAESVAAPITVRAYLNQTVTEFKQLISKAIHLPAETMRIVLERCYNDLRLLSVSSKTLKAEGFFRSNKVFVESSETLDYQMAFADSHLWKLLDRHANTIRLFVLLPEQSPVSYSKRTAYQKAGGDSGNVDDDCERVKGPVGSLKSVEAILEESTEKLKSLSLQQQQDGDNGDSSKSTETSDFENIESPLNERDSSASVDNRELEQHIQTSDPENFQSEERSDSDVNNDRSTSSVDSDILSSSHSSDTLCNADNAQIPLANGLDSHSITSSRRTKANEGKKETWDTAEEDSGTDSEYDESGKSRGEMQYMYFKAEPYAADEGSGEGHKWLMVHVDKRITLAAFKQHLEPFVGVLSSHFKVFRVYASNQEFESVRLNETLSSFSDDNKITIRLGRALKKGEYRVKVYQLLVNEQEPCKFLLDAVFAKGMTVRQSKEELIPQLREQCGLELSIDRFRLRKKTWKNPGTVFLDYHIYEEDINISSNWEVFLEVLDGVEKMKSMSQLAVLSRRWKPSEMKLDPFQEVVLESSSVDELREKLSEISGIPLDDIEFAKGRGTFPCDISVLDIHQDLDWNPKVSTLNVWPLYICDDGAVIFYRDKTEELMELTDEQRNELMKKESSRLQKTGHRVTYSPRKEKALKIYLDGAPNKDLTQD
In short: as §1

USP48 = molecular target: T3, USP48 (UniProt Q86UV5)
T3 sequence (whole entry): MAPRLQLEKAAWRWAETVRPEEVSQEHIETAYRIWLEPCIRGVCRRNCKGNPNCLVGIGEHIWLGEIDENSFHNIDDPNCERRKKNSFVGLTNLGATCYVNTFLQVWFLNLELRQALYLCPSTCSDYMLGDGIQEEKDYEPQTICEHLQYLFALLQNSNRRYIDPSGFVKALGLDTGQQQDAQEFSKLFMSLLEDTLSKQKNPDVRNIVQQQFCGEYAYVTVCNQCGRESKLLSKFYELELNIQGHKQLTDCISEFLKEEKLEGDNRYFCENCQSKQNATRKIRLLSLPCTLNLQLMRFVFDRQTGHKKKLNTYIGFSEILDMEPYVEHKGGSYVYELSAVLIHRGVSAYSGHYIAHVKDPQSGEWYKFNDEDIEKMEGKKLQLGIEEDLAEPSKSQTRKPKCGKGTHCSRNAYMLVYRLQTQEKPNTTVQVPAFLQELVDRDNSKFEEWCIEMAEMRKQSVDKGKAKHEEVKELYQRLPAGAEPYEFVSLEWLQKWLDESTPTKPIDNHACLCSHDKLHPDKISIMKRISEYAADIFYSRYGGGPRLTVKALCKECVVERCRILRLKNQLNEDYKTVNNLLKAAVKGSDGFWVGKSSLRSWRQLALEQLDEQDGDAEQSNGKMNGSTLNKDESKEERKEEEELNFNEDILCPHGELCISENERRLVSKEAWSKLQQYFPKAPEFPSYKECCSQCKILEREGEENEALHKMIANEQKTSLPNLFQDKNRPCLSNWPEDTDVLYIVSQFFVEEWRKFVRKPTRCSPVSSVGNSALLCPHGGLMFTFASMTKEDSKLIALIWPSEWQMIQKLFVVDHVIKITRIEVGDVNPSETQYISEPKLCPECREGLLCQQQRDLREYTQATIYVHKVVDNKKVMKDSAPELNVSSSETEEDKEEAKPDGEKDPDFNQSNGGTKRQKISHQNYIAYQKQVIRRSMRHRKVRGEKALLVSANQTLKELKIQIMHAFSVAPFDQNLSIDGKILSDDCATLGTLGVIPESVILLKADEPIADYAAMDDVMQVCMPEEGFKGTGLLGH
In short: as §1

USP5 = molecular target: T4, USP5 (UniProt P45974)
T4 sequence (whole entry): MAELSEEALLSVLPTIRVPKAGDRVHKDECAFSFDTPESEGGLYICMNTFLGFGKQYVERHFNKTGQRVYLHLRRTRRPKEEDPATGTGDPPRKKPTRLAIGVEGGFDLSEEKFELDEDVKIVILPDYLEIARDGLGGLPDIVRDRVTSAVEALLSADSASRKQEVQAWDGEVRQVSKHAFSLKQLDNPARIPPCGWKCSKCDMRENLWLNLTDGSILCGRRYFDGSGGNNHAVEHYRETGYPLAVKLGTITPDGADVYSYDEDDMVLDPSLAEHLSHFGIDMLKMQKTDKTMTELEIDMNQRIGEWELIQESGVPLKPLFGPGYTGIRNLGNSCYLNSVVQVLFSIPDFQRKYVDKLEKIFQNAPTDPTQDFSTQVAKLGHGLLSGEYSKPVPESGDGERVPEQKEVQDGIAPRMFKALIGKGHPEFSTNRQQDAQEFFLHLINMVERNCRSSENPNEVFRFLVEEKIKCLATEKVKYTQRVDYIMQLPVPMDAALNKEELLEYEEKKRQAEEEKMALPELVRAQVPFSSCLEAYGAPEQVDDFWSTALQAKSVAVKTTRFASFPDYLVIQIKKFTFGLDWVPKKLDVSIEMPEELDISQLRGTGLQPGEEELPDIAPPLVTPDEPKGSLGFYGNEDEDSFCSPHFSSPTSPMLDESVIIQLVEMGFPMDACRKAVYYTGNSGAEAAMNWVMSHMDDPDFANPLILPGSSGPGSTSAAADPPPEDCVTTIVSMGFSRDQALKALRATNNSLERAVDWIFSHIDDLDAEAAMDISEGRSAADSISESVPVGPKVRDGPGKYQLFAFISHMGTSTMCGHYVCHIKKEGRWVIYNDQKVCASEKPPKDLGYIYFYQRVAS
In short: as §1

USP54 = USP54 (UniProt Q70EL1)
Sequence of USP54 (Q70EL1 whole entry): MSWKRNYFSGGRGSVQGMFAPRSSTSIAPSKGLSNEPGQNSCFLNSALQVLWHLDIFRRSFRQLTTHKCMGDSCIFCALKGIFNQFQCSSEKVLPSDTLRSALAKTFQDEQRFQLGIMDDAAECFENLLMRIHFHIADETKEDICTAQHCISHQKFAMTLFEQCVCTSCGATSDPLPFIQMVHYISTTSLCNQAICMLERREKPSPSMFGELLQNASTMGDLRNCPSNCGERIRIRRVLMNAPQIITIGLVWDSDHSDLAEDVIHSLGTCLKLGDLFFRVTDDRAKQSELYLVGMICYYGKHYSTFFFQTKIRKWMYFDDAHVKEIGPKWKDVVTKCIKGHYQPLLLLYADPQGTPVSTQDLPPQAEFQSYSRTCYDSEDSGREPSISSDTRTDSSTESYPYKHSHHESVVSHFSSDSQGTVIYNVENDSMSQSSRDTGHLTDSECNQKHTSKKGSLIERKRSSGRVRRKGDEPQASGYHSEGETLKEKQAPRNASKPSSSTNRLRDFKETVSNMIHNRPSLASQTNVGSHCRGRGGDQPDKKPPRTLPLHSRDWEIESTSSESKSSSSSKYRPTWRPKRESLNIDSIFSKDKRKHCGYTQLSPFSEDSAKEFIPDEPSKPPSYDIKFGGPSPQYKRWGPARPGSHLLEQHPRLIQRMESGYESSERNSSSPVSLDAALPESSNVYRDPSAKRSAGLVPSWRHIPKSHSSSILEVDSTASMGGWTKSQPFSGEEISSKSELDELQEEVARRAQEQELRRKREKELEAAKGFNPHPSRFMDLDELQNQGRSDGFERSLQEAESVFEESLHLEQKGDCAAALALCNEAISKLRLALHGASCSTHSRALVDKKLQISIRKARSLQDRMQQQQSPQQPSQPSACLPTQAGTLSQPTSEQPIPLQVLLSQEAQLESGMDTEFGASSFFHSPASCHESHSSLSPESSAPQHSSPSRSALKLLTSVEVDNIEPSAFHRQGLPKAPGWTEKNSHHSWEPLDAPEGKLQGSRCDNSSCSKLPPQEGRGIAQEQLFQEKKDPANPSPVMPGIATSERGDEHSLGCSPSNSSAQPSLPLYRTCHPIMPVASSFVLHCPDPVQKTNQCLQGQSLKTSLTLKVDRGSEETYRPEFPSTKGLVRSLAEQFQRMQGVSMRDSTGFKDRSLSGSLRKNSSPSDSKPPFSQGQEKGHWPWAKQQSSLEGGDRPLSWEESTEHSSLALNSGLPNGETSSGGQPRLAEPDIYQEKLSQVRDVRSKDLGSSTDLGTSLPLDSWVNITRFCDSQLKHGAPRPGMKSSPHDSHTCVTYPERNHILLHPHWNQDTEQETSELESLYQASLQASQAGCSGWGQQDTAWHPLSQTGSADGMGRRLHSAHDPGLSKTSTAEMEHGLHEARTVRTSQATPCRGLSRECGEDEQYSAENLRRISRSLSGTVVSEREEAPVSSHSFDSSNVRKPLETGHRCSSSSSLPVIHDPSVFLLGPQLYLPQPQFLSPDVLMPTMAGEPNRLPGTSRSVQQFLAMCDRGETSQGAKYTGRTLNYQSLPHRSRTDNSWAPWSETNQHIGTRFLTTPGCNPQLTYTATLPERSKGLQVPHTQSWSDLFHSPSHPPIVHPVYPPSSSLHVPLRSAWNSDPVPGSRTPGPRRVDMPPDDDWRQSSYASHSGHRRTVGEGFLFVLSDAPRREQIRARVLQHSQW
In short: as §1

USP7 = USP7 (UniProt Q93009)
Sequence of USP7 (Q93009 whole entry, looked up): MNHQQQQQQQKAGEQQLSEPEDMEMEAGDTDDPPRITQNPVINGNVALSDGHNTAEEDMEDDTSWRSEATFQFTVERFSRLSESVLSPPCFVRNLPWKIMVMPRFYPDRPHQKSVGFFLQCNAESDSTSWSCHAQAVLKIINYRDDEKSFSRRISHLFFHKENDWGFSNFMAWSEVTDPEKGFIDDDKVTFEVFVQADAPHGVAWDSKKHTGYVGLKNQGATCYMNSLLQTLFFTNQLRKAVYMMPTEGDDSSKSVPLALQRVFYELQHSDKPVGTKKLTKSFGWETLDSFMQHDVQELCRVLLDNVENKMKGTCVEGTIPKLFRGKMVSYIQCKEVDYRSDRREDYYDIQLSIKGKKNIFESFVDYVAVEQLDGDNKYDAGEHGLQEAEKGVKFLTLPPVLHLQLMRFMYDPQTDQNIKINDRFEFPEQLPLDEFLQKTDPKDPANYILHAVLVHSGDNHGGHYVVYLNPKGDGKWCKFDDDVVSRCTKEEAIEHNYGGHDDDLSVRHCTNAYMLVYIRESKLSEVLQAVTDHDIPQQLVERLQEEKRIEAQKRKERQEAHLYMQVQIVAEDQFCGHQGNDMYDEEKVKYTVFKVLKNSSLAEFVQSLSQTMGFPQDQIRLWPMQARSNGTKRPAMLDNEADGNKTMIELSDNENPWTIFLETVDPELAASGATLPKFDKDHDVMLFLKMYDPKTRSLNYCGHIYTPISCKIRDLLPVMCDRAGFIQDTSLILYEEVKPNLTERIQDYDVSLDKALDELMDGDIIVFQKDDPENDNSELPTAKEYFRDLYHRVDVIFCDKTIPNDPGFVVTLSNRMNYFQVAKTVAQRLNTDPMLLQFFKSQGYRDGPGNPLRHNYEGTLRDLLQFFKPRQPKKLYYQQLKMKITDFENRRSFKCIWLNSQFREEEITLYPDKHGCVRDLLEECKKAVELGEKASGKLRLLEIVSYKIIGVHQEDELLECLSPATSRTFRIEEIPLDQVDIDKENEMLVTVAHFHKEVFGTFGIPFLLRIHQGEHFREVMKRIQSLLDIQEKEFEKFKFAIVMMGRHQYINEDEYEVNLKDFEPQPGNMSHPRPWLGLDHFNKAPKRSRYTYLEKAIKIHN
In short: as §1

USP8 = molecular target: T5, USP8 (UniProt P40818)
T5 sequence (whole entry): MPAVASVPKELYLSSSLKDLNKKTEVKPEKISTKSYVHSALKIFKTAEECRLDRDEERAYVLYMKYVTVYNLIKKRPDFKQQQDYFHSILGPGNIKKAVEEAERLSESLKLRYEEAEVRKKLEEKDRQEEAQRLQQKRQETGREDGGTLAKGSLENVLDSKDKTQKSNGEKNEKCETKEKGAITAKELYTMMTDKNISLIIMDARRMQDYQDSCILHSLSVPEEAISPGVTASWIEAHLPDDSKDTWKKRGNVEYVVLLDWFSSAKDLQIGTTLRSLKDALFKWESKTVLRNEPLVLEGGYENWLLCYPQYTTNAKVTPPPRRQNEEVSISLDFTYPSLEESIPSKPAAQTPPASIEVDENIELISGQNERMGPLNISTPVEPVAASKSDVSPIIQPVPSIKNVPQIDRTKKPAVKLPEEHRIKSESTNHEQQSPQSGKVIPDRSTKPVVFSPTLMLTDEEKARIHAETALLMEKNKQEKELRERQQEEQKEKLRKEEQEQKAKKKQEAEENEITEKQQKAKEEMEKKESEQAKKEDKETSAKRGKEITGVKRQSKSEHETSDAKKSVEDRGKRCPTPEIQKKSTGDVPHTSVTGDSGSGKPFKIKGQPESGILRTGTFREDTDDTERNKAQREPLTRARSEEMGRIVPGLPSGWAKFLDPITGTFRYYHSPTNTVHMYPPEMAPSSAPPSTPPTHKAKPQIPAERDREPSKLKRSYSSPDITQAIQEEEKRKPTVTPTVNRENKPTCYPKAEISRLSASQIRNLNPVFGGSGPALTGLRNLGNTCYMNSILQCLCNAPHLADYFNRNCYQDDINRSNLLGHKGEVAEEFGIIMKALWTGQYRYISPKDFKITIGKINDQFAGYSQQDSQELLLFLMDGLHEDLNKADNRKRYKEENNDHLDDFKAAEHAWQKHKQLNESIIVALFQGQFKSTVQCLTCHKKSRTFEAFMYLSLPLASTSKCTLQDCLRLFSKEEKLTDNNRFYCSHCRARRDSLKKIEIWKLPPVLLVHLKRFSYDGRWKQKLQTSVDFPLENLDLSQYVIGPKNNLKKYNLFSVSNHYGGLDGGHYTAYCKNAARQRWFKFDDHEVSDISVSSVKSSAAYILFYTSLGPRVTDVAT
In short: as §1

Measured: log2 ratio of Biotin-Ahx-Ub-VS probe labelling

Cc1ccc(C(=O)NCCNC(=O)CCl)cc1
inactive: USP42 -0.216 | USP46 0.0112 | USP47 -0.158 | USP48 -0.318 | USP5 -0.123 | USP54 0.576 | USP7 -0.262 | USP8 -0.271
